The text below walks through data of PubChem BioAssay.

Assay [1] has as its system Human papillomavirus type 1a protein E7 (residues 44-93). Nature of the assay: HPV1a E7 fragment binders on microarrays, primary screen, biochemical, small-molecule microarray, residues 44-93, 635 nm fluorescence (AID 1108).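 Also: E7 fragment applied at 1 µg/mL in TBST for 1 h at 4 C; score combines spot fluorescence with its signal to noise ratio.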 To be noted: small-molecule microarray binding, fluorescence 635 nm; higher = more signal.
The nature of assay [2]: modulators of HCV replicon luciferase signal, primary screen, HCV replication inhibitor project, Huh7 cells, luciferase reporter (AID 1109).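 Also: huh7 hepatoma cells harbouring a luciferase neomycin HCV replicon reporter; luciferase luminescence as measure of HCV replicon replication; test concentration not given here.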 To be noted: 48 h, higher = more signal. For orientation: A replicon is a self-replicating genome or part of one, used to study replication in cells.
Assay [3] deals with Left-right determination factor 2 (Homo sapiens) (UniProt O00292). Nature of the assay: LEFTY2 binders on small-molecule microarrays, primary screen, biochemical, small-molecule microarray, 635 nm fluorescence scan (AID 1110). To be noted: LEFTY2 binding, higher = more signal.
For assay [4], the target named is Calmodulin-1 (Homo sapiens) (UniProt P0DP23). Nature of the assay: CALM1 binders on microarrays, EGTA buffer, profiling panel, biochemical, small-molecule microarray, Cy5-labelled CALM1 (AID 1111).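 Also: labelled calmodulin applied in Tris saline Tween buffer holding calcium plus EGTA and DTT.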 As to conditions: Cy5-CALM1 binding fluorescence, higher = more signal.
For assay [5] the target is unchanged. Nature of the assay: calcium-bound CALM1 binders on microarrays, profiling panel, artefact control for SMM control-protein annotation, biochemical, small-molecule microarray, Cy5-labelled CALM1, plus calcium (AID 1112).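 Also: score merges spot fluorescence with signal to noise from triplicate slides.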 As to conditions: Cy5-CALM1 binding fluorescence, higher = more signal.
The nature of assay [6]: small-molecule microarray binders of probe aWnt5a, primary screen, biochemical, biotinylated probe, 635/667 nm fluorescence (AID 1113).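 Also: score merges 667 nm fluorescence intensity with signal-to-noise per printed feature.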 To be noted: higher = more signal.
Assay [7] can be described thus: small-molecule microarray binders of probe aShh, primary screen, biochemical, biotinylated probe, 635/667 nm fluorescence (AID 1114).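 Also: probe is biotin-labelled aShh protein from a stem cell growth factor screen; measures binding of labelled protein to compounds printed on the slide; score merges feature fluorescence at 667 nm with signal-to-noise.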 As to conditions: higher = more signal.
A short description of assay [8]: small-molecule microarray binders of probe aNog, primary screen, biochemical, biotinylated probe, 635/667 nm fluorescence (AID 1115).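 Also: probe is biotinylated aNog protein used at 0.15 µg/mL for 1 h at 4 C; z-score combines 667 nm fluorescence of each spot with its signal to noise.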 To be noted: higher = more signal.
The target of assay [9] is Torsin-1A-interacting protein 1 (Homo sapiens) (UniProt Q5JTV8). The experiment in a line: LAP1 binders from COS7 cell lysate, primary screen, small-molecule microarray, 635/667 nm fluorescence (AID 1116). As to conditions: COS7-hLAP1 lysate binding, 635 nm fluorescence, higher = more signal.
Assay [10] deals with Alpha-bungarotoxin (Bungarus multicinctus) (UniProt P60615). The experiment in a line: alpha-bungarotoxin binders on microarray, profiling panel, artefact control for SMM control protein annotation, biochemical, small-molecule microarray, Alexa647 label, 635/667 nm fluorescence (AID 1117). To be noted: alpha-BTX-A647 binding fluorescence, higher = more signal.
The next assay deals with Albumin (Bos taurus) (UniProt P02769). Nature of the assay: bovine serum albumin binders on microarray, profiling panel, artefact control for SMM control protein annotation, biochemical, small-molecule microarray, Alexa647 label, 635/667 nm fluorescence (AID 1118).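 Also: score merges 667 nm emission intensity and signal-to-noise per printed compound spot.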 As to conditions: BSA-A647 binding, fluorescence 635 nm, higher = more signal.
Assay [11] can be described thus: small-molecule microarray binders of probe aXIP, primary screen, biochemical, NeuroSMM set, 635/667 nm fluorescence (AID 1119).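 Also: probe is the protein aXip251-270 applied at 1 µg/mL to compound-printed slides; binding of probe to printed compounds measured as 667 nm fluorescence plus signal to noise.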 To be noted: higher = more signal, called active from +8 up or from −8 down.
The nature of assay [12]: small-molecule binders of probe aNOTCH3, primary screen, biochemical, small-molecule microarray, 635/667 nm fluorescence (AID 1120).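 Also: probe is a biotin-tagged antibody raised against NOTCH3 rather than NOTCH3 protein; score merges spot fluorescence near 667 nm with spot signal to noise.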 To be noted: higher = more signal.
Assay [13] can be described thus: small-molecule binders of probe aNOTCH2, primary screen, biochemical, small-molecule microarray, 635/667 nm fluorescence (AID 1121).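 Also: score merges feature fluorescence read at 667 nm with its signal to noise.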 As to conditions: higher = more signal.
Assay [14] concerns the target Carbonic anhydrase 2 (Homo sapiens) (UniProt P00918). Nature of the assay: CAII small-molecule binders, profiling panel, biochemical, small-molecule microarray, Alexa647-labelled CAII (AID 1122). As to conditions: CAII-A647 binding fluorescence, higher = more signal.
Assay [15] in a line: COS7 lysate on small-molecule microarray, probe aHis, 635 nm (AID 1123).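 Also: z-score combines 667nm fluorescence intensity with signal-to-noise per printed compound spot.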 As to conditions: COS7 cell lysate, fluorescence, higher = more signal.
A short description of assay [16]: compound binding in COS7 lysate, probe aLAP1, primary screen, cell lysate, small-molecule microarray (AID 1124).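 Also: lysate comes from COS7 cells expressing LAP1 and is applied at 0.3 µg/mL; score merges spot fluorescence near 667 nm with signal-to-noise over triplicate slides.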 As to conditions: probe aLAP1, fluorescence, higher = more signal.
For a further assay, the system named is Sam68 (KHDRBS1). The experiment in a line: Sam68 small-molecule binders, primary screen, biochemical, small-molecule microarray, 635 nm fluorescence (AID 1125).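 Also: score merges 667 nm channel intensity with signal to noise over triplicate slides.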 As to conditions: small-molecule microarray binding, higher = more signal.
Assay [17] concerns Chordin-like protein 2 (CHRDL2). Nature of the assay: CHRDL2 small-molecule binders, primary screen, biochemical, small-molecule microarray, 635 nm fluorescence (AID 1126).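 Also: printed compound slides probed with Chrdl2 protein at 4 µg/mL for 1 h at 4 C; score merges 667 nm emission intensity with signal to noise over three replicate slides.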 To be noted: small-molecule microarray binding, fluorescence 635 nm; higher = more signal.
Assay [18] concerns the target Concanavalin-A (Canavalia ensiformis) (UniProt P02866). Nature of the assay: ConA small-molecule binders, primary screen, artefact control for SMM control protein annotation, biochemical, small-molecule microarray, Alexa647 label, 635 nm (AID 1127).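 Also: z combines 667 nm emission intensity with signal-to-noise across three replicate slides.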 To be noted: ConA-A647 binding fluorescence, higher = more signal.

Each structure is given as a SMILES string. Calls of active or inactive are those of the source.

Sequence of Torsin-1A-interacting protein 1 (Homo sapiens) (Q5JTV8 whole entry, looked up): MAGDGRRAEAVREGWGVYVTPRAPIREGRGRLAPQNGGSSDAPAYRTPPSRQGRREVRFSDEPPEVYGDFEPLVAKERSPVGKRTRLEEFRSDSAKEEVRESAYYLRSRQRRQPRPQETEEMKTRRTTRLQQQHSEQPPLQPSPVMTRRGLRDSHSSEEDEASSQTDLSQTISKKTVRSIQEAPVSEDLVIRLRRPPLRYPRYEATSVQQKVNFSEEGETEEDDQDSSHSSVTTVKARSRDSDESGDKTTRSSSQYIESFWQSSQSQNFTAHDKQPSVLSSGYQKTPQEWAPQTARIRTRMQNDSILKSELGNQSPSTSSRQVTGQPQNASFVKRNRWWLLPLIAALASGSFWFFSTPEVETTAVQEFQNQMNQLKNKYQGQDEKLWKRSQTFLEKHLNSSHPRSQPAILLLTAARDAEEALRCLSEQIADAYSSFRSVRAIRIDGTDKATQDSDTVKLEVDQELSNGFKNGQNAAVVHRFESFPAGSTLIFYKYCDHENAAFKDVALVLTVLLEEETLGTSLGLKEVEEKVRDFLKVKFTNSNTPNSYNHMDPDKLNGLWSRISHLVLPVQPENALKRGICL
Sequence of Alpha-bungarotoxin (Bungarus multicinctus) (P60615 whole entry, looked up): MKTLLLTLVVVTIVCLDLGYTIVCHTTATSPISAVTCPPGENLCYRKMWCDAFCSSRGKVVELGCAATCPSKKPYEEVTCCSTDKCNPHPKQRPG
Sequence of Concanavalin-A (Canavalia ensiformis) (P02866 whole entry, looked up): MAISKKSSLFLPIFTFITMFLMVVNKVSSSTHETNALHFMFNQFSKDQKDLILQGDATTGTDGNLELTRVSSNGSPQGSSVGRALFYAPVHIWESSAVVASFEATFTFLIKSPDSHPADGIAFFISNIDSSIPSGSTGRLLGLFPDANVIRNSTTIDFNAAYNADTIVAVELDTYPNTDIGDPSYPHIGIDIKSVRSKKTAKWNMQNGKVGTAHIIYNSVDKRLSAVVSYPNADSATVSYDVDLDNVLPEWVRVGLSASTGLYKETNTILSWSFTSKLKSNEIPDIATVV
Sequence of Albumin (Bos taurus) (P02769 whole entry, looked up): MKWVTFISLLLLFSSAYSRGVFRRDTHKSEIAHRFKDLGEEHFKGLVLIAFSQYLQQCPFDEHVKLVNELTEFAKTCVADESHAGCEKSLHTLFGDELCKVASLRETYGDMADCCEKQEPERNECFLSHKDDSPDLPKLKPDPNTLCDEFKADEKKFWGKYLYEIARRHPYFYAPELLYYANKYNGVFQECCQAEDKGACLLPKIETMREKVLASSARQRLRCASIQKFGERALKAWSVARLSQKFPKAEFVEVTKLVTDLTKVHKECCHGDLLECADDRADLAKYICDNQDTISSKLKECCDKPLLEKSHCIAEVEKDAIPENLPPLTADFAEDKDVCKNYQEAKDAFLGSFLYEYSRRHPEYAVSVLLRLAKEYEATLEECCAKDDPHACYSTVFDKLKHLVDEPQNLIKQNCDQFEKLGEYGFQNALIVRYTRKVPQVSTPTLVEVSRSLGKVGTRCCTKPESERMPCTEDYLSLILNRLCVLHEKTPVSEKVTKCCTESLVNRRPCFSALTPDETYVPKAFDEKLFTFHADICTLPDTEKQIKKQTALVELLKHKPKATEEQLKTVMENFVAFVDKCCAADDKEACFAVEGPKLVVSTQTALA
Sequence of Left-right determination factor 2 (Homo sapiens) (O00292 whole entry, looked up): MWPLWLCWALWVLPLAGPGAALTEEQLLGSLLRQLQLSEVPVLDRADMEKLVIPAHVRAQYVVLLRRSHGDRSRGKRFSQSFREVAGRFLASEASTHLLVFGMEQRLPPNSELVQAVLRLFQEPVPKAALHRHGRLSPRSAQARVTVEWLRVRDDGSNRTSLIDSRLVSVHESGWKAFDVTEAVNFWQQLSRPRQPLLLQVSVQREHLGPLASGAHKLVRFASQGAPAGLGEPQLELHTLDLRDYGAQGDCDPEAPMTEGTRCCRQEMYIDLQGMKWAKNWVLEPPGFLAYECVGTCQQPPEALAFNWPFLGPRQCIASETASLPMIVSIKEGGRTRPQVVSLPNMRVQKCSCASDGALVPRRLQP

Regarding `CCCN1C(=O)[C@@]2(Cc3ccccc3)N=C(c3ccc(OCCCO)cc3)O[C@H]2c2ccccc21`, the composite z-score is 1.36 in [1]; 0.133 in [3]; -0.141 in [4]; -0.489 in assay [5]; -0.101 in assay [6]; 0.195 in assay [7]. Also, the composite z-score in assay [8] amounted to 0.0716; in assay [9] it was 1.48; in assay [10] it was 1.6; with Albumin (Bos taurus), 0.508; in assay [12] it was 0.204; in [13] it was 0.0055. Further, the composite z-score in assay [14] was 0.329; in [15], 2.69; in [16] it was 0.688; in the assay with Sam68 (KHDRBS1), 1.3; in assay [17], 0.804; in assay [18] it was 0.96. For the same compound, the z-score in assay [2] is -2.1. In assay [11], the composite Z-score was 0.72 (inactive).
With `C[N+](C)(C)CCCC[C@@H]1NC(=O)[C@@H]2C[C@H](C(=O)O)[C@H](c3cccc(OCCO)c3)N2C1=O`, the composite z-score in [1] is 0.17; in assay [3], -0.8; in assay [4], -0.705; in assay [5], 0.417; in assay [6] it was -0.276; in assay [7] it was -0.0681. The composite z-score is -0.326 in assay [8]; -0.0851 in assay [9]; -1.03 in [10]; -1.33 with Albumin (Bos taurus); -0.324 in assay [12]; 0.0022 in [13]. Moreover, the composite z-score in assay [14] is 0.49; in assay [15], 0.64; in [16], 0.303; with Sam68 (KHDRBS1), -0.0913; in assay [17] it was 0.451; in assay [18], 1.02. Further, the z-score in assay [2] is -0.208. Also, in assay [11], the composite Z-score was 1.31 (inactive).
With `C=C[C@@H](O)[C@H]1CC(c2ccccc2)=NO1`, the composite z-score is -0.893 in assay [1]; 0.277 in [3]; -0.358 in assay [4]; -0.711 in assay [5]; -0.208 in assay [6]; 0.167 in assay [7]. The composite z-score in assay [8] was -0.0524; in assay [9], 0.0222; in assay [10], -0.0532; in the assay with Albumin (Bos taurus), -0.596; in assay [12], -0.1; in [13], -0.084. Besides, the composite z-score in assay [14] is -0.0997; in assay [15], -0.322; in assay [16], -0.156; in the assay with Sam68 (KHDRBS1), -0.542; in assay [17], 0.647; in assay [18], 0.334. The compound also gave a z-score in assay [2] of 0.479. Besides, the composite Z-score in assay [11] was 0.303 (inactive).
`C=C(CCCC)/C(=C/C[C@H](OC(=O)c1ccncc1)c1ccc(CO)o1)c1cc(C(=O)OC)ccc1OC`: the composite z-score in assay [1] was -0.0541; in assay [3] it was 0.982; in [4], 0.786; in assay [5], -0.324; in assay [6] it was -0.196; in assay [7], 0.256. In addition, the composite z-score in assay [8] is 0.95; in assay [9] it was 0.539; in [10] it was 1.28; with Albumin (Bos taurus), 0.572; in [12], 0.201; in assay [13], -0.0534. The composite z-score in assay [14] was determined as 0.609; in assay [15], 1.38; in assay [16], 0.51; in the assay on Sam68 (KHDRBS1), 1.31; in assay [17] it was 0.487; in assay [18] it was 1.02. For the same compound, the z-score in assay [2] is -1.93. In addition, the composite Z-score in [11] is 0.243 (inactive).
`O=C(C=C(CC(O)c1cccc(Cl)c1)OCCF)OCCF` (stereo not given): the composite z-score is -2.46 in [1]; -0.492 in [3]; -0.277 in assay [4]; 0.896 in assay [5]; -0.0678 in assay [6]; 0.0278 in [7]. In addition, the composite z-score in [8] was 0.0014; in assay [9], 0.516; in assay [10], 0.392; with Albumin (Bos taurus) it was 0.912; in assay [12], -0.0903; in assay [13], -0.0746. The composite z-score in assay [14] was 0.0119; in [15], 0.143; in assay [16], 0.624; in the assay with Sam68 (KHDRBS1), -2.33; in assay [17] it was -0.594; in assay [18], -0.444. The z-score in [2] is -0.641. Moreover, the composite Z-score in [11] is -0.361 (inactive).
For `COCCOC(=O)N1C(=O)[C@@]2(c3cc(C#CCC(C(=O)OC)C(=O)OC)ccc31)[C@H](c1ccc(OCCO)cc1)N1[C@H](c3ccccc3)[C@H](c3ccccc3)OC(=O)[C@H]1[C@@H]2C(N)=O`, the composite z-score was 1.35 in assay [1]; 0.535 in assay [3]; 1.61 in [4]; 0.193 in assay [5]; -0.0718 in assay [6]; 0.0639 in assay [7]. The composite z-score is 0.129 in assay [8]; -0.189 in assay [9]; 0.992 in [10]; 0.84 in the assay with Albumin (Bos taurus); -0.0077 in assay [12]; 0.0264 in [13]. Moreover, the composite z-score in assay [14] was determined as 0.57; in assay [15], 2.82; in assay [16], 1.02; in the assay on Sam68 (KHDRBS1), 1.29; in assay [17] it was 0.474; in assay [18] it was 1.15. Also, the z-score in assay [2] is -1.12. Further, the composite Z-score in assay [11] is 0.674 (inactive).
